# Hit rate of the full screen: of about 220,000 compounds, about 1,500 (0.68%) were called active. This is one part of a sample in which actives are shown more often than they occur. Values without a mark were called inactive.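 How the source made its calls: active means Hck-Nef kinase inhibition above about 50% (limit read from the data); inactive means inhibition below that limit.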
# Biological target: Tyrosine-protein kinase HCK (Homo sapiens) (UniProt P08631)
# Assay: inhibitors of Nef-activated human Hck kinase, primary screen, biochemical, Z-Lyte FRET, 384-well, Hck-YEEI (AID 463187);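 further: 0% = DMSO with Hck plus Nef and 100% = Hck alone without Nef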
# Details: Recombinant Hck-YEEI plus Nef, Z-Lyte FRET kinase assay; at 20 µM; active compounds read high
# Sequence of Tyrosine-protein kinase HCK (Homo sapiens) (P08631 whole entry, looked up): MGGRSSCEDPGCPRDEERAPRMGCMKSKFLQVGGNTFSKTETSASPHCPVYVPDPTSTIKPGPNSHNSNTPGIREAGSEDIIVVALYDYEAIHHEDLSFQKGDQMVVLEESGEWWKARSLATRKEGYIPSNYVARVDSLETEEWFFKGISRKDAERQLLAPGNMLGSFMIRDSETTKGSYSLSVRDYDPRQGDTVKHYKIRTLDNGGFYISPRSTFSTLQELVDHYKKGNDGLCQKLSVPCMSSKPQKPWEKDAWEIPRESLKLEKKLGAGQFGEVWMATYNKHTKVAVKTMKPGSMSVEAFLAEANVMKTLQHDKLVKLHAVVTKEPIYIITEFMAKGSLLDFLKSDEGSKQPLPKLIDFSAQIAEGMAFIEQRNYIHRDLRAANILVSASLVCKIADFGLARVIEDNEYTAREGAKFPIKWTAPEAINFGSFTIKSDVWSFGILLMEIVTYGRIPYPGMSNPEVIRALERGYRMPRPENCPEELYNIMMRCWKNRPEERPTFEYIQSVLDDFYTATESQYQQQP
row,Structure (SMILES),inhibition
1,CC1CN(S(=O)(=O)c2ccccc2)C(C)CN1S(=O)(=O)c1ccccc1 (configuration not stated),2.18%
2,CN(C)S(=O)(=O)c1cccc(-c2nn(-c3ccccc3)cc2/C=C2\SC(=S)N(CC(=O)O)C2=O)c1,56.2% (active)
3,CC(C)Cc1nn2c(=O)cc(O)nc2s1,1.45%
4,COCC(C)NC(=O)COc1nncc2ccccc12 (configuration not stated),21.5%
5,C=CCn1c(N)c(S(=O)(=O)c2cccs2)c2nc3ccccc3nc21,21.6%
6,CC(=O)c1cccc(NC(=O)c2ccncc2)c1,-1.38%
7,O=C(O)CCn1cc(/C=C/C(=O)c2ccc(Cl)cc2)c(-c2cccc(Br)c2)n1,55% (active)
8,Cc1cccn2c(=O)c3cc(C(=O)N4COCC4(C)C)n(C)c3nc12,11.2%
9,Cc1cc(/C=N/n2cnnc2)c(C)n1-c1cccc(C(=O)O)c1,-0.934%
10,C=CCOc1c2ccc(C(=O)N(CC)c3ccc(OC)cc3)cc2nn1C,-0.652%
11,Cc1ccc(-c2cc(C(=O)NCc3cn(C)nc3C)c3cc(Br)ccc3n2)cc1,50.4% (active)
12,COc1ccc(C(=O)Nc2ccc(S(=O)(=O)Nc3onc(C)c3C)cc2)cc1OC,2.01%
13,FC(F)(F)c1ccc(CN2C[C@@H]3C(c4ccccc4)C4(c5ccccc5)CC3(C4)[C@H]2c2ccccc2)cc1 (some centres not stated),17.4%
14,O=C1c2ccccc2S(=O)(=O)N1CC(O)Cn1c2ccccc2c2ccccc21 (configuration not stated),0.294%
15,CCOC(=O)c1sc(-c2cccc([N+](=O)[O-])c2)cc1N,22%
16,CC(C)n1c(-c2cccs2)nc2ccccc21,10.6%
17,CCn1c(SCC(=O)Nc2ccc(S(=O)(=O)Nc3onc(C)c3C)cc2)nnc1-c1ccccc1,0.636%
18,COc1ccc(-c2cc(C(=O)NCCCn3ccnc3)no2)cc1,-9.96%
19,CCc1ccc(CNC(=O)C2CCCN(c3nc4ccccc4o3)C2)cc1 (configuration not stated),-20.1%
20,CCc1ccc(NC(=O)N[C@H](C(=O)O)C(C)CC)cc1 (some centres not stated),-2.07%
21,O=C1CSC(=S)N1/N=C/c1ccc(O)c([N+](=O)[O-])c1,118% (active)
22,Cc1ccc(OCCCC(=O)NC(C)c2ccccc2)c(C)c1 (configuration not stated),-1.04%

row,Structure (SMILES),inhibition
1,CCCC(=O)Nc1nc2ccc(NC(=O)c3c(F)c(F)c(OC)c(F)c3F)cc2s1,13.4%
2,COC(=O)C1=C(C)Nc2ncnn2C1c1cccnc1 (configuration not stated),0.821%
3,N=c1ccn(CC(=O)NC(N)=O)c2ccccc12,0.937%
4,COc1ccc(C(=O)n2nc(-c3ccc(C)cc3)nc2N)cc1OC,-1.4%
5,CC(CNc1ccc([N+](=O)[O-])c2cccnc12)Nc1c([N+](=O)[O-])cc(C(F)(F)F)cc1[N+](=O)[O-] (configuration not stated),-2.43%
6,O=C(N/N=C/c1ccc([N+](=O)[O-])o1)c1cccc(S(=O)(=O)N2CCOCC2)c1,18.1%
7,CC(=O)Nc1ccc(SCC(=O)Nc2ccccc2Oc2ccccc2)cc1,0.985%
8,COc1ccc(C(=O)n2nc(-c3ccc(Cl)cc3)nc2N)cc1OC,81.4% (active)
9,COc1ccc(CCNC(=O)COC(=O)/C=C/c2cccs2)cc1OC,19.3%
10,Cc1cccc(C)c1NC(=O)C1(C)c2cccc[n+]2CC(=O)N1Cc1cccs1 (configuration not stated),16.8%
11,COc1ccc2oc(=O)c(C(=O)O)cc2c1,-0.521%
12,CCC1=NN2C(=N)/C(=C/c3cc(C)n(-c4ccccc4)c3C)C(=O)N=C2S1,15.3%
13,Cc1cc(Br)ccc1SCC(=O)OCC(=O)NCc1ccc2c(c1)OCO2,-1.74%
14,Cc1ccc(CSc2nnc(-c3cnccn3)n2C)cc1,20.9%
15,Cc1cccc(N2CCN(C(=O)CN(C)S(=O)(=O)c3ccc4c(c3)CCC(=O)N4)CC2)c1C,0.348%
16,CSCC[C@H](NC(=O)CCCn1nnc2ccccc2c1=O)C(=O)O,4.6%
17,CCS(=O)(=O)C1=NSC2=NC(=O)/C(=C\c3cc(C)n(-c4cccc(OC)c4)c3C)C(=N)N21,55.1% (active)
18,O=C(NCc1ccccc1)C1CCCN(S(=O)(=O)c2cccs2)C1 (configuration not stated),-1.98%
19,CCOC(=O)COc1cc(O)c2c(=O)cc(-c3ccccc3)oc2c1,20.1%
20,Cc1c(-c2cccc(Cl)c2)nc2ccccc2c1C(=O)OCC(=O)N(C)C1CCS(=O)(=O)C1 (configuration not stated),-3.32%
21,CCCc1cc(=O)oc2c(C)c(O)c(CN3CCCCC3)cc12,31%
22,CCc1nnc(NC(=O)/C=C/c2ccc(C)o2)s1,2.58%

row,Structure (SMILES),inhibition
1,O=C(COC(=O)c1ccccc1NC(=O)c1ccco1)Nc1ccc2c(c1)OC(F)(F)O2,5.95%
2,Cc1ccc(NC(=S)N2CCCC(c3ccccc3)=N2)cc1,-10%
3,COc1ccc(C(=O)O/N=C(\N)Cc2ccc(Cl)cc2Cl)cc1OC,3.19%
4,COc1cc(NC(=O)COC(=O)CSc2ccc3ccccc3c2)c(C)cc1[N+](=O)[O-],2.59%
5,Cc1ccc2nc(-c3cccc(Br)c3)cc(C(=O)Nn3cnnc3)c2c1,-7.45%
6,CCOc1ccc(-c2nc(N)ncc2-c2ccccc2OC)c(O)c1,75.3% (active)
7,C=C(C)COc1ccc(-c2n[nH]c(C)c2-c2ccccc2OC)c(O)c1,12.1%
8,COC/C=C/C1=CC2=CC(=O)C(C)(OC(=O)CCC(=O)OC)C(=O)C2=CO1 (configuration not stated),51.9% (active)
9,COc1ccc(N2CCN(c3ccc([N+](=O)[O-])cc3Cl)CC2)cc1,9.48%
10,O=C(N/N=C/c1ccc([N+](=O)[O-])cc1)C(=O)N1CCCC1,6.04%
11,O=C(c1cnn(-c2ccc(Cl)cc2)c1)c1ccccc1O,17%
12,COc1cccc(CNC(=O)CCC2CCCN(Cc3ccc(OC(F)F)cc3)C2)c1 (configuration not stated),52.7% (active)
13,O=C1c2ccccc2NC(c2ccccc2O)N1NS(=O)(=O)c1ccccc1 (configuration not stated),24.7%
14,CC(=O)Nc1ccc(OCCC[n+]2cccc(C(=O)[O-])c2)cc1,12%
15,CCn1c(=N)c(S(=O)(=O)c2ccc(F)cc2)cc2c(=O)n3ccccc3nc21,11.1%
16,O=C(NCc1csc(-c2cccs2)n1)C1CC1,-1.15%
17,Cc1cc(/C=N/Nc2ccc([N+](=O)[O-])cn2)c(C)n1-c1cccc(C(=O)O)c1,58.6% (active)
18,COC(=O)Cc1cc(=O)oc2c(C)c(O)ccc12,58.3% (active)
19,O=C(COC(=O)c1ccccc1C(=O)N1CCN(c2ccccc2)CC1)NCc1ccccc1,-5.15%
20,Cc1cccc(-[n+]2c(-c3cccc(Br)c3)[nH]c3nc4ccccc4nc32)c1,50.4% (active)
21,Cc1cccc(NS(=O)(=O)c2ccc(C)c(C(N)=O)c2)c1,-7.85%
22,COC(=O)C1=CN(C)C=C(C(=O)OC)C1c1ccc(Cl)cc1Cl,9.15%

row,Structure (SMILES),inhibition
1,Cc1ccc(SC(CC(=O)c2ccc(C(C)(C)C)cc2)C(=O)O)cc1 (configuration not stated),73.6% (active)
2,COc1ccccc1C(=O)Nn1c(-c2cccs2)nc2ccccc2c1=O,2.4%
3,CC(C)Cn1cnc2c1c(=O)n(CC(O)c1ccccc1)c(=O)n2CC(C)C (configuration not stated),1.05%
4,Cc1cc(CNC(=O)c2cccc([N+](=O)[O-])c2)c2ccccc2n1,20.7%
5,Cc1cc(C)c2nc(-c3cccnc3)cc(C(=O)Nc3ccc(S(=O)(=O)Nc4onc(C)c4C)cc3)c2c1,62.9% (active)
6,CCOC(=O)CSc1nc2ccc(C)cc2[nH]1,10.3%
7,COCCCn1c(-c2cccs2)nc2nc3ccccc3nc21,67.9% (active)
8,CN(C(=O)COC(=O)c1cc(-c2ccco2)nc2ccccc12)C1CCS(=O)(=O)C1 (configuration not stated),65.3% (active)
9,C/C=C/C(=O)Nc1nnc(C(C)C)s1,6.42%
10,COc1ccc(CCn2c(=N)c(C(=O)NCc3ccco3)cc3c(=O)n4cccc(C)c4nc32)cc1,7.77%
11,CC(=O)NC(=S)NNC(=O)c1ccc(Br)cc1,-1.36%
12,O=C(O)/C=C/c1cn(Cc2ccccc2)nc1-c1cccs1,-1.06%
13,O=S(=O)(Cc1ccccc1)c1nc2ccccc2n1Cc1ccccn1,5.67%
14,Cc1nnc(SCC(=O)NNC(=O)c2ccc(Cl)cc2)n1CC1CCCO1 (configuration not stated),22.1%
15,Cc1ccc(CCC(=O)Nc2ncc(Cc3cc(Cl)ccc3Cl)s2)o1,6.19%
16,CCOc1ccc(N2C(=O)Nc3ccccc3C2(O)C(=O)NCc2ccco2)cc1 (configuration not stated),20.7%
17,Cc1ccc(C)c(SCc2nc3sc(C(=O)O)c(C)c3c(=O)[nH]2)c1,30.6%
18,CN(CC(=O)Nc1cccc(F)c1)CC(=O)Nc1cccc([N+](=O)[O-])c1,64.6% (active)
19,Cc1ncc(CC(=O)n2cc(C(=O)c3cc(Cl)ccc3O)cn2)s1,78.7% (active)
20,Cc1ccc2cc(CCNC(=O)c3ccc4c(c3)OCO4)c(=O)[nH]c2c1,0.571%
21,Cc1ccc2nc(-c3ccncc3)cc(C(=O)Nc3ccc4c(c3)OCCO4)c2c1,-4.23%
